# PubChem BioAssay AID950 (NMMLSC, 2007)
# The whole screen tested about 190,000 compounds, of which about 120 (0.063%) were called active. Cut-off read from the data, not from the text of the source: active = inhibition above about 40%; inconclusive = no clear call, values can overlap the other calls; inactive = below that. The full list was thinned out, with actives kept by preference.
# Target: Apoptosis regulator Bcl-2 (Homo sapiens) (UniProt P10415)
# Experiment: inhibitors of Bim-Bcl-2 binding, primary screen, biochemical, multiplexed, human Bcl-2 family (AID 950);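 note: 0% = no compound wells with probe peptide and 100% = reference peptide inhibitor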
# Conditions: Bead-based flow cytometry, Bim peptide-Bcl-2 binding; at 10 µM; stronger effect = higher value
# Chain of Apoptosis regulator Bcl-2 (Homo sapiens) (P10415 whole entry, looked up): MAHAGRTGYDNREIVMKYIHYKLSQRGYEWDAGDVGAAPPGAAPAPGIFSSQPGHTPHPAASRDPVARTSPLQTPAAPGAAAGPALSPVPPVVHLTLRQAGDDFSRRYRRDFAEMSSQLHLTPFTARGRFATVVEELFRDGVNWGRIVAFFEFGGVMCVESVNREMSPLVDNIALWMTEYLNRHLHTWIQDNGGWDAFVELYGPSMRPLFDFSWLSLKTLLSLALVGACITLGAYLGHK
row,Structure (SMILES),inhibition
1,CNC(=O)c1[nH]cnc1C(=O)N[C@@H](CC(C)C)C(=O)OCc1ccccc1,-3% (inactive)
2,CCOc1ccc(NC(=O)c2ccc(CSc3nnnn3C)cc2)cc1,-9% (inactive)
3,O=C(CC(=O)N/N=C\c1cccc(Cl)c1Cl)NCc1ccccc1,-2% (inactive)
4,CC(=O)c1c(C)[nH]c(C(=O)OCC(=O)NCCC(C)C)c1C,-3% (inactive)
5,COc1ccc(C(=O)C[n+]2ccc(N)c(C)c2C)cc1,-1% (inactive)
6,C=CCc1ccccc1OCC(=O)N/N=C/c1ccccc1OCC,-4% (inactive)
7,CCCCN(C(=O)COc1ccc(NC(C)=O)cc1)C1CCS(=O)(=O)C1 (stereo unspecified),-3% (inactive)
8,Cc1cccc(-c2nc3ccccc3c(=O)n2NC(=O)Cc2ccc(Cl)cc2)c1,-11% (inactive)
9,CN(c1ccccc1)c1nc(N)c([N+](=O)[O-])c(NCc2ccco2)n1,-2% (inactive)
10,COc1cccc(NC(=O)COC(=O)CCOc2ccccc2OC)c1,-2% (inactive)
11,CCOc1ccc(-c2ccc(SCC(=O)N3CCOCC3)nn2)cc1,-3% (inactive)
12,C/C(=N\NC(=O)c1cccnc1)c1ccc(-n2ccnc2)cc1,-4% (inactive)
13,CSc1ccc(/C=N/NC(=O)c2cccc(Cl)c2)cc1,-7% (inactive)
14,O=[N+]([O-])/C(N=Nc1ccccc1)=N\Nc1ccccc1,-1% (inactive)
15,Cc1ccc(S(=O)(=O)NC2(C(F)(F)F)NC(=O)N(CCc3ccccc3)C2=O)cc1 (stereo unspecified),-1% (inactive)
16,CCc1nnc(NC(=O)CSc2nnnn2-c2cccc(C(C)=O)c2)s1,-2% (inactive)
17,Cc1cc(Cl)c(S(=O)(=O)NCC2CCCO2)cc1OCC(N)=O (stereo unspecified),79% (active)
18,CCCn1c(C)cc(/C=C(\C#N)C(=O)OCC(=O)Nc2cc(OC)c(OC)c(OC)c2)c1C,-6% (inactive)
19,O=C(CSc1ccc(C(F)(F)F)cc1[N+](=O)[O-])NCCOc1ccccc1,-7% (inactive)
20,O=C(Nc1ccccc1C(=O)N1CCCCCC1)c1ccccc1Cl,-4% (inactive)
21,Cc1ccc(NC(=O)N2CCSc3ccccc32)cc1,-1% (inactive)
22,COC(=O)c1c(NC(=O)CN2CCN(S(=O)(=O)c3ccccc3[N+](=O)[O-])CC2)sc2c1CCC(C)C2 (stereo unspecified),2% (inactive)

row,Structure (SMILES),inhibition
1,COc1ccc(Br)cc1CN(C)CC(=O)Nc1cc([N+](=O)[O-])ccc1OC,-9% (inactive)
2,CCCc1cc(=O)[nH]c(SCc2cc(=O)oc3c(C)c(C)ccc23)n1,-3% (inactive)
3,CC(CC(=O)C1C(C)C=CCC1(C)C)NNC(N)=O (stereo unspecified),-3% (inactive)
4,O=C(N/N=C/c1ccccn1)c1ccc(S(=O)(=O)N2CCCCCC2)cc1,0% (inactive)
5,CCn1c(=O)cc(SCC(=O)NCCC2=CCCCC2)c2ccccc21,8% (inactive)
6,COc1cccc(NC(=O)CN(C)CC(=O)Nc2ccc3c(c2)CCC3)c1,0% (inactive)
7,CN(C)CCOCCOc1ccc(Cl)c2ccccc12,-7% (inactive)
8,Cc1ccc(C(NC(=O)N2CCCC2)C(Cl)(Cl)Cl)cc1F (stereo unspecified),-1% (inactive)
9,c1ccc(Cc2cc[n+](Cc3ccccc3)cc2)cc1,0% (inactive)
10,S=C(NCc1ccco1)Nc1ccc2c(c1)OCCO2,-1% (inactive)
11,COc1cccc(CN(C)CC(=O)NCc2ccccc2Cl)c1OC,0% (inactive)
12,Fc1cccc(CSc2nnc3ccc(-c4ccncc4)nn23)c1,3% (inactive)
13,COC(=O)c1c(NC(=O)CCCC(=O)O)sc2c1CCCCC2,-3% (inactive)
14,CCOn1c(=O)c(=O)n(O)c2ccccc21,-1% (inactive)
15,Cc1cc(C)cc(N(CC(=O)NCCSCc2ccco2)S(C)(=O)=O)c1,-7% (inactive)
16,CCOC(=O)CCNC(=O)N1CCCC(C(=O)c2ccccc2SC)C1 (stereo unspecified),2% (inactive)
17,CCCNS(=O)(=O)c1ccc(CCC(=O)N2CCCC2)cc1,-5% (inactive)
18,C/C(CC(=O)Nc1ccc(C)cc1C)=N\NC(=O)C(C)C,0% (inactive)
19,CCOC(=O)C1CCN(C(=O)C2(NC(=O)Nc3cccc(F)c3)CCCCC2)CC1,-2% (inactive)
20,COc1ccc(-c2csc(NC(=O)c3ccc(N4C(=O)CCC4=O)cc3)n2)cc1OC,-4% (inactive)
21,CCN(CC)CCOC(=O)c1ccc(NC(=O)CNC(=O)c2ccccc2)cc1,-4% (inactive)
22,CC(C)(CNC(=O)c1ccc(Cl)c(S(=O)(=O)N2CCc3ccccc3C2)c1)N1CCOCC1,0% (inactive)

row,Structure (SMILES),inhibition
1,CC(C)CNC(=S)NC(=O)c1ccc(Cl)cc1,0% (inactive)
2,COc1cc2nc(CN(C)Cc3ccc(F)cc3)[nH]c(=O)c2cc1OC,14% (inactive)
3,COCCC(=O)Nc1ccc2c(c1)CN(C(=O)CCOC)CC2,-4% (inactive)
4,COC(=O)C1=C(C)N(C)C(=S)NC1c1cc(OC)ccc1OC (stereo unspecified),-5% (inactive)
5,CC(Sc1nnnn1C1CCCCC1)C(=O)O (stereo unspecified),-2% (inactive)
6,CCN1CCc2nc(NC(=O)c3cc(F)c(F)cc3Cl)sc2C1,-5% (inactive)
7,CCN(CC)c1ccc2c(Nc3ccccc3)c(C=O)c(=O)oc2c1,-4% (inactive)
8,O=S(=O)(c1ccccc1)c1nc(-c2ccccc2F)oc1NCc1cccnc1,2% (inactive)
9,CCOCCCn1c(NN)nc2ccccc2c1=O,-5% (inactive)
10,COCCN(C(=S)Nc1ccccc1OC)C1CCN(C(C)C)CC1,-1% (inactive)
11,O=C(NN1C(=O)C2C3C=CC(C3)C2C1=O)c1ccco1 (stereo unspecified),-4% (inactive)
12,CCC(NC(=O)c1ccccc1NC(=O)c1ccccc1)C(=O)NNC(=O)CSc1nc2ccccc2o1 (stereo unspecified),-6% (inactive)
13,C/C(=N\NC(=S)NC(C)C)c1ccc(C(C)(C)C)cc1,-4% (inactive)
14,CCOC(=O)c1[nH]cnc1C(=O)Nc1ccccc1C,1% (inactive)
15,N/C(=N\OC(=O)c1ccc([N+](=O)[O-])cc1)c1ccccn1,-3% (inactive)
16,O=C(N/N=C1\CCSC1)c1cc(Cl)ccc1O,3% (inactive)
17,COCCn1c(C)cc(C(=O)COC(=O)/C=C/c2cccc(OC)c2)c1C,-5% (inactive)
18,Cc1ccc(-c2nc(C#N)c(NCCCn3ccnc3)o2)cc1,-2% (inactive)
19,O=C(C1CCCO1)N(c1ccc(F)cc1)C1C=CS(=O)(=O)C1 (stereo unspecified),-2% (inactive)
20,Cc1ccc(NC(=O)CCC(=O)N/N=C/c2ccco2)c(C)c1,-6% (inactive)
21,CC1CCN(C(=S)c2cccc(O)c2)CC1,-5% (inactive)
22,O=C(NCc1ccccc1)C1=C[C@@H](C2CCCCC2)C[C@@H](OCc2ccc(CO)cc2)O1,-1% (inactive)

row,Structure (SMILES),inhibition
1,CCOC(=O)C1CCCN(C(=O)/C=C/c2ccc(OC)cc2)C1 (stereo unspecified),-3% (inactive)
2,CC(NC(=S)Nc1ccccc1)C1COc2ccccc2O1 (stereo unspecified),-6% (inactive)
3,COc1cc([N+](=O)[O-])ccc1NC(=S)N1CCN(c2ccccn2)CC1,0% (inactive)
4,COCCN(C(=O)C(C)C)c1nnc(-c2ccc(C(C)(C)C)cc2)s1,-5% (inactive)
5,COc1cccc(CNC(=O)CCC2CCCN(C(=O)c3cc(C)[nH]n3)C2)c1 (stereo unspecified),-4% (inactive)
6,O=C(O)CS/C(=C\c1ccc(F)cc1)c1nc2ccccc2s1,7% (inactive)
7,COc1ccc(CN2CN(C3CCCC3)CSC2=S)cc1,-4% (inactive)
8,O=C(CNCc1ccco1)Nc1cc(S(=O)(=O)N2CCOCC2)ccc1N1CCCC1,-2% (inactive)
9,COc1ccc(/C=C/C(=O)OCC(=O)NCc2cccs2)cc1OC,0% (inactive)
10,O=C(NCc1ccncc1)C(=O)NCc1ccco1,-1% (inactive)
11,O=C(O)CCCCCNc1ncnc2ccc(Br)cc12,3% (inactive)
12,Cc1cccc(NC(=S)NCc2ccc3[nH]c4c(c3c2)CCCC4)c1,2% (inactive)
13,COC(=O)c1ccc(-n2cnc3ccccc32)nc1,-4% (inactive)
14,COc1ccc(C(CCN(Cc2ccc(OC)c(OC)c2)C(=O)CCl)c2ccccc2)cc1 (stereo unspecified),-6% (inactive)
15,CCC(=O)Nc1ccc(Nc2nc(Cl)nc(Nc3ccc(NC(=O)CC)cc3)n2)cc1,0% (inactive)
16,O=C(COC(=O)Cn1cnc2ccccc21)Nc1cccc2c1C(=O)c1ccccc1C2=O,-1% (inactive)
17,Cn1ncc(N2CCN(S(=O)(=O)c3ccc(Br)cc3)CC2)c(Cl)c1=O,-9% (inactive)
18,CCOC(=O)COc1ccc([N+](=O)[O-])cc1,-1% (inactive)
19,COc1cccc(NC(=O)NCc2ccc(F)cc2)c1,0% (inactive)
20,O=C(CN1CCN(c2ncccn2)CC1)Nc1ccccc1C(F)(F)F,-2% (inactive)
21,CCc1ccc(C2N3CC4([N+](=O)[O-])CN2CC([N+](=O)[O-])(C3)C4(C)C)cc1 (stereo unspecified),-9% (inactive)
22,COc1ccc(Cl)cc1NC(=O)COC(=O)C(CC(C)C)N1C(=O)C2CC=CCC2C1=O (stereo unspecified),-9% (inactive)

row,Structure (SMILES),inhibition
1,CCOc1cc(/C=C2/C(=N)N3OC(C)=CC3=NC2=O)ccc1OC,2% (inactive)
2,CC(=O)c1ccc(NC(=O)C(C)N(C)CC(=O)Nc2ccccc2Cl)cc1 (stereo unspecified),1% (inactive)
3,CSCc1cc(N2CCOCC2)nc(SCc2ccc(Cl)cc2Cl)n1,-12% (inactive)
4,CCC1CCCCN1S(=O)(=O)Cc1ccccc1Cl (stereo unspecified),1% (inactive)
5,O=C(CSc1ccc(-c2ccc(F)cc2)nn1)Nc1ccc2c(c1)OCCO2,-6% (inactive)
6,O=c1cnnc(Nc2ccccc2)[nH]1,-1% (inactive)
7,Cn1cc(CCC(=O)N2CCCC(C(=O)c3ccc(C(C)(C)C)cc3)C2)cn1 (stereo unspecified),-5% (inactive)
8,CC(=O)N1CC(C)c2scc(C)[n+]2-c2ccccc21 (stereo unspecified),2% (inactive)
9,CCc1nnc(NC(=O)CCN(c2ccc(C)cc2)S(=O)(=O)c2ccccc2)s1,0% (inactive)
10,Cc1ccc(C(=O)N2CC(=O)Nc3ccccc32)o1,-6% (inactive)
11,Nc1nnc(SCn2nnc3ccccc3c2=O)s1,-5% (inactive)
12,CCCCC(=O)NCc1ccc(F)cc1,0% (inactive)
13,O=C(Oc1c(-c2ccco2)oc2ccccc2c1=O)c1cccnc1,-4% (inactive)
14,O=C(COc1ccc(Cl)cc1)NCc1nnc(SCC(=O)NCC2CCCO2)o1 (stereo unspecified),-2% (inactive)
15,Cc1nnc(N/N=C/C2CC=CCC2)[nH]c1=O (stereo unspecified),2% (inactive)
16,COc1ccc(N(CC(=O)Nc2ccc(C)cc2C)S(=O)(=O)c2ccccc2[N+](=O)[O-])c(OC)c1,-1% (inactive)
17,COc1cc(COCC(O)CN2CCN(Cc3ccc4c(c3)OCO4)CC2)cc(OC)c1OC (stereo unspecified),-1% (inactive)
18,O=C(c1cccc(S(=O)(=O)N2CCCC2)c1)N(Cc1ccco1)C1CCS(=O)(=O)C1 (stereo unspecified),-3% (inactive)
